In assay [1] the test system is PRMT1 (protein arginine N-methyltransferase 1). Briefly: small molecules binding arginine methyltransferase PRMT1 – biochemical, small-molecule microarray, 635 nm fluorescence, primary screen (AID 1088).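 Also: binding of Prmt1 protein to compounds spotted on small-molecule microarray slides.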 As to conditions: higher = more signal.
Assay [2] in a line: growth effects on S. cerevisiae YJM789 – YJM789 clinical isolate, OD600, 24 h, basal, primary screen (AID 1089).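 Also: growth of clinical yeast isolate S. cerevisiae YJM 789 seeded 1000 cells per well; test concentration not given here.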 The settings on record: higher = more signal, called active from +8 up or from −8 down.
Assay [3] is described as follows: S. pombe growth modifiers, basal conditions – strain 972, OD600, 24 h, no modulator, primary screen (AID 1090).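 Also: basal condition with compound alone and no growth modifier present; test concentration not given here.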 As to conditions: S. pombe 972 growth, higher = more signal, called active from +8 up or from −8 down.
Assay [4] is described as follows: budding yeast growth modifiers under rapamycin – strain BY4716, OD600, 96 h, primary screen (AID 1091). Also: test concentration not given here. As to conditions: S. cerevisiae BY4716 + rapamycin, higher = more signal, called active from +8 up or from −8 down.
The target of assay [5] is Torsin-1A-interacting protein 2 (Homo sapiens) (UniProt Q8NFQ8). Briefly: small molecules binding lysate-expressed LULL1 – cell lysate, human LULL1 lysate, 635/667 nm fluorescence, primary screen (AID 1092).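 Also: probe is lysate of COS7 cells overexpressing human LULL1; score merges per-feature 667 nm fluorescence with signal-to-noise.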 The settings on record: small-molecule microarray, hLULL1 lysate binding, 635 nm fluorescence; higher = more signal.
Torsin-1A-interacting protein 2 (Homo sapiens), sequence (Q8NFQ8 whole entry, looked up): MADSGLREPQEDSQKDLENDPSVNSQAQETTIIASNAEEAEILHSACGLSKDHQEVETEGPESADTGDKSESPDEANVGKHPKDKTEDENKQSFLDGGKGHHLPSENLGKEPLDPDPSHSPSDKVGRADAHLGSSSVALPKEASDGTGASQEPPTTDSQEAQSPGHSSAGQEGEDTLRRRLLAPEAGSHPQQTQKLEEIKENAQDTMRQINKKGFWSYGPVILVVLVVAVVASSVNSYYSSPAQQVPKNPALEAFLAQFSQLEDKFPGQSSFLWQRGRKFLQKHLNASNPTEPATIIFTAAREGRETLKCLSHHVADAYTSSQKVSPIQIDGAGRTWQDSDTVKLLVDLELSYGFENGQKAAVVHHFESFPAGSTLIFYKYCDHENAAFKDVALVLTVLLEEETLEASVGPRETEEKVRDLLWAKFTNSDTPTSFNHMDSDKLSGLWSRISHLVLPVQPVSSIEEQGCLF
The nature of assay [6]: optical density change of DRC41 E. coli – strain DRC41, OD650, 24 h, E. coli filamentation project, primary screen (AID 1093).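 Also: MC1000 strain lacking acrAB efflux and sulA so SOS filamentation is blocked; test concentration not given here.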 As to conditions: E. coli DRC41 growth, higher = more signal, called active from +8 up or from −8 down.
Assay [7] can be described thus: probe aLefty2 binding to arrayed compounds – biochemical, biotinylated probe, 635/667 nm fluorescence, primary screen (AID 1094).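 Also: score merges spot fluorescence near 667 nm with spot signal-to-noise ratio.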 The settings on record: small-molecule microarray, higher = more signal.
Assay [8] relates to Noggin (protein binding on small-molecule microarray). Briefly: small molecules binding Noggin protein – biochemical, 635/667 nm fluorescence, primary screen (AID 1095).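 Also: score merges 667 nm feature fluorescence with signal to noise over triplicate slides.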 As to conditions: 635 nm fluorescence, higher = more signal.
Assay [9] deals with Neurogenic locus notch homolog protein 3 (Homo sapiens) (UniProt Q9UM47). As to the kind of experiment: small molecules binding NOTCH3 protein – biochemical, 635/667 nm fluorescence, primary screen (AID 1096). As to conditions: small-molecule microarray, 635 nm fluorescence, higher = more signal.
Neurogenic locus notch homolog protein 3 (Homo sapiens), sequence (Q9UM47 whole entry, looked up): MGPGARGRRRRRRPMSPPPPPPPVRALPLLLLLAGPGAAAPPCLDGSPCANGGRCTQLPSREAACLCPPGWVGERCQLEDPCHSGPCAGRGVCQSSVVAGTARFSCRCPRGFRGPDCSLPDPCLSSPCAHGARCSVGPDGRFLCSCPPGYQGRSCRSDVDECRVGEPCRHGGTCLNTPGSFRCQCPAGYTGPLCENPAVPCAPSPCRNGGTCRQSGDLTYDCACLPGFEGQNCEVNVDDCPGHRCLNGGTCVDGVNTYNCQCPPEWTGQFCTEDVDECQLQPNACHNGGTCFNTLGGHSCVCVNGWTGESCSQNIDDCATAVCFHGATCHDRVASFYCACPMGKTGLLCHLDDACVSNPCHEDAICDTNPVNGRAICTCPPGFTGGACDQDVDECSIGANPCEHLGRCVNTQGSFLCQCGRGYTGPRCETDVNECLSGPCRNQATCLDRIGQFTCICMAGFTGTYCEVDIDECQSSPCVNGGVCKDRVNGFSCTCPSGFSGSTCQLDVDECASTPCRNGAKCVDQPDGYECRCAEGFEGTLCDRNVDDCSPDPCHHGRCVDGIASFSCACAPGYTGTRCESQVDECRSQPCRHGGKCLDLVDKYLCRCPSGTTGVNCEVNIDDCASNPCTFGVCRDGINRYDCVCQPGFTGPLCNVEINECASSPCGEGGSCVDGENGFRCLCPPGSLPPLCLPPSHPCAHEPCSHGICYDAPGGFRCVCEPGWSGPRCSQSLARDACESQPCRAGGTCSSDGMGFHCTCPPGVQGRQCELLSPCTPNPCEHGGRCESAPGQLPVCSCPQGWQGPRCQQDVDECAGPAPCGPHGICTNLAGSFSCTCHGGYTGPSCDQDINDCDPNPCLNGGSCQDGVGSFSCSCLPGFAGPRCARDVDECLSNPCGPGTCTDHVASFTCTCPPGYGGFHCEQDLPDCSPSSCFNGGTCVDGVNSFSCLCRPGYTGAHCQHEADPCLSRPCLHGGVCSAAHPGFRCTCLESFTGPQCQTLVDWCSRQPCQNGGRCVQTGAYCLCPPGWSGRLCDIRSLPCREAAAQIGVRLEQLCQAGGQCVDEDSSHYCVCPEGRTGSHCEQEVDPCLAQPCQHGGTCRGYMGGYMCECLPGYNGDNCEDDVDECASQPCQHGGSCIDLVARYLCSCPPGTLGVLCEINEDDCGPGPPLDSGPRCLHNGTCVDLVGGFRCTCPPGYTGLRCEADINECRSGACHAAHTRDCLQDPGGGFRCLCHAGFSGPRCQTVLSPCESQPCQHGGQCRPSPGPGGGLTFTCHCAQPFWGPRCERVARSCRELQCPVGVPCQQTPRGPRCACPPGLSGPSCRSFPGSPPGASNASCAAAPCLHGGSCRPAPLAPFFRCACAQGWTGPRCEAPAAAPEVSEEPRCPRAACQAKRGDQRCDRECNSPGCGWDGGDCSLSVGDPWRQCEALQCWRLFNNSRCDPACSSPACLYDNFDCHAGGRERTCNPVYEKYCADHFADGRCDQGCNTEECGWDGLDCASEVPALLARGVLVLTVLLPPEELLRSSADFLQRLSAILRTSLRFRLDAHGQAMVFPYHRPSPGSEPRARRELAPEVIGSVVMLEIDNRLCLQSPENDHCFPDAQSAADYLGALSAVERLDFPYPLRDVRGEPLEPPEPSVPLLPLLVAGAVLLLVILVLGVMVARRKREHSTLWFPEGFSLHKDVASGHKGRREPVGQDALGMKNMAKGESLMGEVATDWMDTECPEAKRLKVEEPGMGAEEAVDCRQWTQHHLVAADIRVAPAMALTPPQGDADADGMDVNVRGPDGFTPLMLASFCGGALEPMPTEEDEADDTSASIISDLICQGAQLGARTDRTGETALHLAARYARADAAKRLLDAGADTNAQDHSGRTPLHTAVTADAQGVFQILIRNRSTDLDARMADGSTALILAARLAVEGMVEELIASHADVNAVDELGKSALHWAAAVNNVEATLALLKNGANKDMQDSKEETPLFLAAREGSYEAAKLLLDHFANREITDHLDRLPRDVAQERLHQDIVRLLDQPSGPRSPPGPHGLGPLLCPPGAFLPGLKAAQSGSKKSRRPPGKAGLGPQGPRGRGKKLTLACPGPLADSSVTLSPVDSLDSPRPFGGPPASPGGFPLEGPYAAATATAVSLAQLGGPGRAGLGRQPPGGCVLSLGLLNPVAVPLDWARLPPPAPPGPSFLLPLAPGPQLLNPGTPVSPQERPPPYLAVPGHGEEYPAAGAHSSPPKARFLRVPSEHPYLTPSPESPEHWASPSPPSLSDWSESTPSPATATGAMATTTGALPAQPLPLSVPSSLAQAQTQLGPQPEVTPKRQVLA
Assay [10] in a line: probe aEGFR binding to arrayed compounds – biochemical, biotinylated probe, 635/667 nm fluorescence, primary screen (AID 1097).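 Also: probe is a biotinylated anti-EGFR antibody binding compounds printed on slides; score combines fluorescence near 667 nm and signal to noise of each spot.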 The settings on record: small-molecule microarray, higher = more signal.
Assay [11] relates to Plasmodium falciparum Sir2 (PF13_0152, Sir2A). As to the kind of experiment: Plasmodium falciparum Sir2A binding compounds – biochemical, small-molecule microarray, 635 nm fluorescence, primary screen (AID 1098).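 Also: score merges spot fluorescence intensity with its signal-to-noise ratio.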 The settings on record: fluorescence 635 nm, higher = more signal.
Assay [12] in a line: probe aDKK1 binding to arrayed compounds – biochemical, biotinylated probe, 635/667 nm fluorescence, primary screen (AID 1099).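 Also: score merges 667nm spot fluorescence with signal to noise across triplicate slides; reference of the scale not given here.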 As to conditions: small-molecule microarray, higher = more signal.
The nature of assay [13]: probe aCHRDL2 binding to arrayed compounds – biochemical, biotinylated probe, 635/667 nm fluorescence, primary screen (AID 1100). The settings on record: small-molecule microarray, higher = more signal.
Assay [14] can be described thus: change in splice reporter luminescence, either direction, cell-based, HEK293, spliceosome inhibition project, primary screen (AID 1101).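 Also: HEK293 cells carrying a splicing-competent luciferase reporter gene; test concentration not given here.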 The settings on record: HEK293 splicing luciferase reporter, 24 h, higher = more signal, called active from +8 up or from −8 down. In general terms: In a reporter assay the amount or activity of a reporter protein is the signal.
The target in assay [15] is Fibroblast growth factor 10 (Homo sapiens) (UniProt O15520). Briefly: compounds binding fibroblast growth factor 10 – biochemical, small-molecule microarray, 635 nm fluorescence, primary screen (AID 1102). As to conditions: FGF10 binding, fluorescence 635 nm, higher = more signal.
Fibroblast growth factor 10 (Homo sapiens), sequence (O15520 whole entry, looked up): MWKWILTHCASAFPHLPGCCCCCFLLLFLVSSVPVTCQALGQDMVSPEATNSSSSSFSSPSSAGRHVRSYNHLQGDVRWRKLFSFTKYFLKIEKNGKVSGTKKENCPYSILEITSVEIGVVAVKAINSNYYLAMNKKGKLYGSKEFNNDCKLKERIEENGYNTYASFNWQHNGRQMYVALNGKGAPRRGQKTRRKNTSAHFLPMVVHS
The test system of assay [16] is glycogen synthase kinase-3 (GSK3A per assay name; protocol says GSK3B). Briefly: compounds binding glycogen synthase kinase-3 – biochemical, small-molecule microarray, 635 nm fluorescence, GSK3A, primary screen (AID 1103). Also: the record names both GSK3A and GSK3B. The settings on record: fluorescence 635 nm, higher = more signal.
Assay [17] has as its target Epidermal growth factor receptor (Homo sapiens) (UniProt P00533). As to the kind of experiment: compounds binding epidermal growth factor receptor – biochemical, small-molecule microarray, 635 nm fluorescence, primary screen (AID 1104).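 Also: score merges 667 nm emission intensity with spot signal to noise over triplicate slides.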 The settings on record: EGFR binding, higher = more signal.
Assay [18] addresses Follistatin-related protein 3 (Homo sapiens) (UniProt O95633). As to the kind of experiment: compounds binding follistatin-related protein 3 – biochemical, small-molecule microarray, 635 nm fluorescence, primary screen (AID 1105).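 Also: score merges emission near 667 nm and signal to noise per printed spot across three slides.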 As to conditions: FSTL3 binding, higher = more signal.
For assay [19], the target named is Dickkopf-related protein 1 (Homo sapiens) (UniProt O94907). As to the kind of experiment: small molecules binding DKK1 protein – biochemical, small-molecule microarray, 635 nm fluorescence scan, primary screen (AID 1106).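 Also: score merges emission near 667 nm with signal to noise over three replicate slides.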 The settings on record: higher = more signal.
Dickkopf-related protein 1 (Homo sapiens), sequence (O94907 whole entry, looked up): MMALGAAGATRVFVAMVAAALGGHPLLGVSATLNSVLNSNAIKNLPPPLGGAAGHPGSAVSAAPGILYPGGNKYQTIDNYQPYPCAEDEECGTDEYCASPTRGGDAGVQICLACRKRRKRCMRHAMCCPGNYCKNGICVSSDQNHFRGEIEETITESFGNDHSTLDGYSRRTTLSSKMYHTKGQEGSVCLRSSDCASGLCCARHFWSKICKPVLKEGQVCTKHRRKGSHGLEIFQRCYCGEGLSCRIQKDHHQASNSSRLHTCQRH
For assay [20], the system named is Inhibin beta A chain (activin A). As to the kind of experiment: small molecules binding activin A – biochemical, small-molecule microarray, 635 nm fluorescence scan, primary screen (AID 1107).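 Also: mouse activin A protein probed at 4.33 µg/mL on printed slides; score merges bound-protein fluorescence near 667 nm with spot signal-to-noise.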 As to conditions: INHBA, higher = more signal.

Activity calls are given as the source filed them.

In PubChem BioAssay one finds composite z-score and z-score data, which are given here for 5 compounds.

Epidermal growth factor receptor (Homo sapiens), sequence (P00533 whole entry, looked up): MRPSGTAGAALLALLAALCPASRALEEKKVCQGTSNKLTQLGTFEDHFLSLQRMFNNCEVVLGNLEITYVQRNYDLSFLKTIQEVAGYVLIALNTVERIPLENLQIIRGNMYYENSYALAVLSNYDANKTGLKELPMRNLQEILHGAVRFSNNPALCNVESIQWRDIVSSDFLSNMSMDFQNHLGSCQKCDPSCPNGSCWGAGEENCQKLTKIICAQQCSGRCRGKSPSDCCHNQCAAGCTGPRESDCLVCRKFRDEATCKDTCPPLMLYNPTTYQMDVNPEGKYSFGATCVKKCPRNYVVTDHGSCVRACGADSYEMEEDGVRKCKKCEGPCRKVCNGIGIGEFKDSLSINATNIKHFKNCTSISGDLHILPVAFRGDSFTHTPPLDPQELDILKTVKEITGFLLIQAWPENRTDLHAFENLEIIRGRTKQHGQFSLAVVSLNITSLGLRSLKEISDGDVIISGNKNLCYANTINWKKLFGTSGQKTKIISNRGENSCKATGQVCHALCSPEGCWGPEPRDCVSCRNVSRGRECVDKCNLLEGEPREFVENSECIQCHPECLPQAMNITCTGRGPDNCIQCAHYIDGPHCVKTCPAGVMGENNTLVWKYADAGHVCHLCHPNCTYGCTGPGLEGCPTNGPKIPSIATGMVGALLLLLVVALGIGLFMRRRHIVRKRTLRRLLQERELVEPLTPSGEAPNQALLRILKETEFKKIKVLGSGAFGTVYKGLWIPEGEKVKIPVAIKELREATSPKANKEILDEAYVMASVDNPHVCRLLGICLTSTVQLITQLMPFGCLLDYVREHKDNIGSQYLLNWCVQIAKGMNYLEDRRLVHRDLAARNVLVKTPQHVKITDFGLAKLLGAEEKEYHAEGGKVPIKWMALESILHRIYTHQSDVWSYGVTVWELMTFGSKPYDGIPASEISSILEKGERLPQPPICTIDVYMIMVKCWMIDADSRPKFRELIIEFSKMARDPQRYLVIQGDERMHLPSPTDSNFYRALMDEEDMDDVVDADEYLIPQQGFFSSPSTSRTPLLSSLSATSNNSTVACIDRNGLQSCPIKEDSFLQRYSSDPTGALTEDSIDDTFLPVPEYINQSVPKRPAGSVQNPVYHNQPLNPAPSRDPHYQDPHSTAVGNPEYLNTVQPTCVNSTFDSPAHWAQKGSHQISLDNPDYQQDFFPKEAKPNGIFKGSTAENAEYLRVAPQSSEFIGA
Follistatin-related protein 3 (Homo sapiens), sequence (O95633 whole entry, looked up): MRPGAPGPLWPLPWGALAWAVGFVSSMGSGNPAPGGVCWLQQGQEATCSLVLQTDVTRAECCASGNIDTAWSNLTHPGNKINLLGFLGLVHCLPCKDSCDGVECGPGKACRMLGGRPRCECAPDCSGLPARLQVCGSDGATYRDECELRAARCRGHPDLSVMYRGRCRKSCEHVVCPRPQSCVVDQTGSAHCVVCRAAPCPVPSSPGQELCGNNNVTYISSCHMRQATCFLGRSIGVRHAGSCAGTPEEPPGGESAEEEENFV

Regarding `O=C1O[C@H](c2ccccc2)[C@H](c2ccccc2)N2[C@H]1[C@@H](C(=O)Nc1nc3ccccc3s1)[C@]1(C(=O)Nc3ccc(C#CC4(O)CCCCCC4)cc31)[C@H]2c1ccc(O)cc1`, the composite z-score is 1.54 in [1]; 3.08 in [5]; 0.11 in assay [7]; 1.59 in assay [8]; 1.09 in assay [9]; -0.0214 in assay [10]. Besides, the composite z-score is 1.53 in assay [11]; 0.0991 in assay [12]; -0.0778 in assay [13]; 1.13 in assay [15]; 1.27 in [16]; 0.556 in [17]. Moreover, the composite z-score is 0.976 in assay [18], 0.413 in assay [19] and 0.357 in assay [20]. For the same compound, the z-score is -0.0416 (inactive) in [2]; -0.265 (inactive) in assay [3]; 0.439 (inactive) in [4]; -0.616 (inactive) in [6]; -0.493 (inactive) in assay [14].

As for `O=C1OCC=C[C@H]2OC34C=CCN(Cc5ccccc5)C(=O)[C@H]3N(CCCCCO)C(=O)[C@@H]4[C@@H]12` (stereo not given in full), the composite z-score was -0.702 in assay [1]; 1.06 in assay [5]; 0.0282 in [7]; -1.5 in assay [8]; -0.911 in assay [9]; -0.358 in assay [10]. The composite z-score in assay [11] was 1.41; in [12], -0.212; in assay [13], 0.528; in [15] it was -0.606; in assay [16], -0.447; in assay [17], -1.36. The composite z-score in assay [18] is -0.647; in [19], -1.01; in [20], 0.18. The z-score was -0.524 (inactive) in [2]; -1.06 (inactive) in assay [3]; -0.368 (inactive) in assay [4]; 2.33 (inactive) in [6]; -1.45 (inactive) in assay [14].

`C=CCOC(=O)[C@@H]1[C@H]2C(=O)O[C@H](c3ccccc3)[C@H](c3ccccc3)N2[C@H](c2ccc(OCCOC(=O)[C@H]3C[C@H]4C(=O)N5CCC[C@H]5C(=O)N4[C@H]3c3ccc(O)cc3)cc2)[C@@]12C(=O)Nc1ccccc12`: the composite z-score amounted to 1.51 in [1]; 1.44 in [5]; 0.239 in assay [7]; 0.684 in assay [8]; 0.695 in assay [9]; 0.0459 in assay [10]. The composite z-score in assay [11] amounted to 1.04; in assay [12], 0.264; in assay [13], 0.573; in [15] it was 0.883; in assay [16], 1.18; in assay [17], 0.689. Moreover, the figures for the composite z-score in assay [18], in [19] and in [20] were 1.34, 0.921 and 0.668, respectively. Further, the z-score in [2] was -0.0259 (inactive); in [3], -0.766 (inactive); in assay [4], 2.42 (inactive); in [6], 2.52 (inactive); in assay [14], -1.3 (inactive).

Consider `CN1CCC(CCCO)=CC1C1CC1` (stereo not given), for which the composite z-score was 0.608 in assay [1]; -0.463 in [5]; -0.308 in assay [7]; 0.724 in [8]; 0.0618 in assay [9]; -0.104 in assay [10]. Moreover, the composite z-score is 0.537 in [11]; -0.499 in [12]; -0.896 in [13]; 0.59 in assay [15]; 0.348 in assay [16]; 0.0647 in [17]. The values for the composite z-score in assay [18], in assay [19] and in [20] were 0.0254, 0.293 and 0.719, respectively. Also, the z-score in [2] is -0.477 (inactive); in assay [3], -0.851 (inactive); in [4], -0.761 (inactive); in assay [6], 1.08 (inactive); in assay [14], -1.18 (inactive).

On to `CN(C)CCCC[C@@H]1NC(=O)[C@@H]2C[C@H](C(=O)NCCCCCNC(=O)CS)[C@H](c3ccc(O)cc3)N2C1=O`, for which the composite z-score in [1] is 1.42; in assay [5] it was 0.863; in assay [7] it was -0.0079; in assay [8] it was 1.88; in assay [9] it was 0.208; in [10], 0.268. Moreover, the composite z-score in assay [11] is 1.19; in assay [12] it was 0.0418; in assay [13], -0.109; in assay [15], 1.11; in assay [16], 0.667; in assay [17], 0.0635. The composite z-score in assay [18] worked out at 1.18; in assay [19], 1.81; in [20], 0.687. Further, the z-score in [2] was 0.081 (inactive); in [3], -1.42 (inactive); in assay [4], -0.342 (inactive); in assay [6], 1.14 (inactive); in assay [14], -0.812 (inactive).
